The source of these data is PubChem BioAssay (EPA / NIEHS).

Active and inactive are the calls of the source. Rule for the calls: active = hit-call score of the fitted dose curve at least 0.9, where 1 is the maximum; inactive = score below 0.9.

Assay [1] deals with Transcription factor E2F1 (Homo sapiens) (UniProt Q01094). Kind of assay: ATG_E2F_CIS: Attagene CIS-FACTORIAL HepG2 Assay for human E2F Transcription Factor 1 (AID 2282935). To be noted: HepG2 Attagene cis-reporter, E2F reporter RNA transcripts; actives raise or lower the signal. Put shortly: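 Multiplexed cis-reporter assay: HepG2, transient transfection, 24 h dosing, mRNA quantitation by labeled RT-PCR and CE.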
Sequence of Transcription factor E2F1 (Homo sapiens) (Q01094 whole entry, looked up): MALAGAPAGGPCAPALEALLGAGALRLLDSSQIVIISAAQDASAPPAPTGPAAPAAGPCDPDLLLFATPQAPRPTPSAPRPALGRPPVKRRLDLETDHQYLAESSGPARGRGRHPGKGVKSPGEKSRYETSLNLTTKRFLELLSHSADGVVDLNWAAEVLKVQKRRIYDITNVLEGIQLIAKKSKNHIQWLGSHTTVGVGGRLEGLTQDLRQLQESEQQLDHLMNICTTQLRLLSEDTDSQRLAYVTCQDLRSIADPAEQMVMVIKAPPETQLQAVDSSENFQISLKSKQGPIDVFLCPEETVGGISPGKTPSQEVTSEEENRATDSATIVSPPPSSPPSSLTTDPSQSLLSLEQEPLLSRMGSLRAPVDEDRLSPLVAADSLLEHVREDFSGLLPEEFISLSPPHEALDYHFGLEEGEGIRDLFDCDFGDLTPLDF

A short description of assay [2]: ATG_E_Box_CIS: Attagene CIS-FACTORIAL HepG2 Assay for human Enhancer Box (E-box) (AID 2282936). To be noted: HepG2 E-box cis-reporter transcription, actives raise or lower the signal. In outline: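 Multiplexed CIS reporter system in transiently transfected HepG2 cells measures native transcription factor activity. Reporter RNA after 24 h exposure is profiled by RT-PCR-capillary electrophoresis.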

The nature of assay [3]: ATG_M_61_CIS: Attagene CIS-FACTORIAL HepG2 Assay for M61 Transcription Factor (Internal Marker) (AID 2282937). To be noted: HepG2 Attagene CIS-FACTORIAL M61 internal marker reporter; actives raise or lower the signal. In outline:
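Transfect HepG2 with MRTUs; dose 24 h; isolate RNA; reverse-transcribe with DNase I treatment; PCR-amplify, FAM-label and cut with HpaI for 2 h at 37 C; resolve by CE. Bidirectional fitting against DMSO.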

Assay [4] in a line: ATG_EGR_CIS: Attagene CIS-FACTORIAL HepG2 Assay for human Early Growth Response 1 (EGR1) (AID 2282938). To be noted: HepG2 Attagene CIS-FACTORIAL EGR reporter mRNA; actives raise or lower the signal. Put shortly:
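After a 24 h treatment of transiently transfected HepG2 cells, total RNA was reverse-transcribed and reporter sequences PCR-amplified, labelled and run on capillary electrophoresis. Reporters sit under cis-regulatory promoters sensing endogenous factors.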

A short description of assay [5]: ATG_M_19_CIS: Attagene CIS-FACTORIAL HepG2 Assay for M19 Transcription Factor (Internal Marker) (AID 2282939). To be noted: HepG2 Attagene CIS-FACTORIAL M19 internal marker reporter; actives raise or lower the signal. Put shortly:
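Following a 24 h exposure, RNA from transfected HepG2 cells was reverse-transcribed, PCR-amplified with reporter-specific primers, end-labelled with 6-FAM and HpaI-digested before capillary separation. Values represent gain or loss versus DMSO.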

The nature of assay [6]: ATG_ERE_CIS: Attagene CIS-FACTORIAL HepG2 Assay for Estrogen Response Element (ERE) (AID 2282940). To be noted: HepG2 ERE cis-reporter, Attagene RNA transcript; actives raise or lower the signal. In outline: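 HepG2, transient cis-reporter units, 24 h exposure. RNA isolated, oligo(dT) RT, reporter-specific PCR, FAM extension, HpaI cut, CE detection. Gain/loss-of-signal vs DMSO.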

A short description of assay [7]: ATG_Ets_CIS: Attagene CIS-FACTORIAL HepG2 Assay for human Erythroblast Transformation Specific (ETS) (AID 2282941). To be noted: HepG2 ETS cis-reporter transcription, actives raise or lower the signal. In outline: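 Human HepG2 hepatoma cells were transiently transfected with promoter-driven reporter constructs and treated for 24 hours. Reporter transcripts were quantified by RT-PCR with fluorescent primer extension; bidirectional curve fitting used DMSO as reference.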

Assay [8] addresses Hepatocyte nuclear factor 3-beta (Homo sapiens) (UniProt Q9Y261). Kind of assay: ATG_FoxA2_CIS: Attagene CIS-FACTORIAL HepG2 Assay for human Forkhead box A2 (FOXA2) (AID 2282942). The note with it: HepG2 cis-reporter transcription factor activity, 24 h; actives raise or lower the signal. Put shortly:
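24 h dosing of HepG2 bearing cis-reporter constructs; mRNA readout by RT-PCR/CE fluorescence; bidirectional fit, DMSO baseline.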

The nature of assay [9]: ATG_FoxO_CIS: Attagene CIS-FACTORIAL HepG2 Assay for human Forkhead box O (FoxO) (AID 2282943). The note with it: HepG2 Attagene cis-reporter, FoxO element, mRNA; actives raise or lower the signal. Put shortly:
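24 h chemical exposure, HepG2 with transient cis-MRTU transfection. RNA extraction, oligo(dT) RT, reporter-specific PCR, primer-extension labelling, HpaI digestion, CE fragment analysis; bidirectional fit, DMSO baseline.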

Assay [10] in a line: ATG_GATA_CIS: Attagene CIS-FACTORIAL HepG2 Assay for human GATA Binding Protein (AID 2282944). To be noted: HepG2 GATA cis-element reporter, Attagene multiplex mRNA; actives raise or lower the signal. Put shortly:
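DMSO serves as negative control and baseline for bidirectional fitting of reporter mRNA changes. HepG2 cells bearing transiently transfected cis-promoter reporters were exposed 24 h; transcripts detected via RT-PCR and capillary electrophoresis.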

Assay [11] in a line: ATG_GLI_CIS: Attagene CIS-FACTORIAL HepG2 Assay for human Zinc Finger Protein GLI1 (AID 2282945). To be noted: HepG2, Attagene cis-factorial reporter mRNA, GLI element; actives raise or lower the signal. Put shortly:
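HepG2 cells transiently transfected with cis-promoter multiplexed reporter units report endogenous transcription factor activity. After 24 h chemical exposure, reporter mRNA was quantified by RT-PCR, 6-FAM labelling, HpaI digestion and capillary electrophoresis, with bidirectional fitting against DMSO.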

A short description of assay [12]: ATG_GRE_CIS: Attagene CIS-FACTORIAL HepG2 Assay for human Glucocorticoid Response Elements (GRE) (AID 2282947). To be noted: HepG2 GRE cis-reporter, Attagene multiplex mRNA; actives raise or lower the signal. In outline:
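Following 24 h chemical exposure of transiently transfected HepG2 cells, total RNA was reverse-transcribed and reporter cDNA amplified, fluorescently labelled and sized by capillary electrophoresis. Signal gain or loss was fitted relative to DMSO vehicle.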

Assay [13] in a line: ATG_ISRE_CIS: Attagene CIS-FACTORIAL HepG2 Assay for human Interferon Regulatory Factor 1 (IRF1) binding to an Interferon-Stimulated Response Element (ISRE) (AID 2282948). The note with it: HepG2 ISRE cis-reporter (Attagene), mRNA transcription readout; actives raise or lower the signal. Put shortly:
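Cell-based cis-reporter assay; HepG2; 24 h exposure; reporter mRNA by RT-PCR plus capillary electrophoresis fluorescence; activity in either direction scored relative to DMSO.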

A short description of assay [14]: ATG_M_32_CIS: Attagene CIS-FACTORIAL HepG2 Assay for M32 Transcription Factor (Internal Marker) (AID 2282949).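 Note: background control marker of the multiplexed CIS panel rather than a real target.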 To be noted: HepG2 Attagene cis-factorial M32 reporter, mRNA; actives raise or lower the signal. Put shortly:
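HepG2 cells transiently transfected with multiplexed cis-regulated reporter units, dosed 24 h. Reporter mRNA quantified by RT-PCR, 6-FAM labelling, HpaI digestion and capillary electrophoresis; bidirectional fit vs DMSO.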

A short description of assay [15]: ATG_M_06_CIS: Attagene CIS-FACTORIAL HepG2 Assay for M06 Transcription Factor (Internal Marker) (AID 2282950). To be noted: HepG2 Attagene CIS-FACTORIAL M06 internal marker reporter; actives raise or lower the signal. In outline:
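Fluorescence-labelled RT-PCR products from cis-promoter reporter units, cut with HpaI and resolved by capillary electrophoresis, give the signal. Cells are human HepG2, dosed for 24 h. Serves as background control, fitted relative to DMSO.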

Assay [16] concerns the target Hepatocyte nuclear factor 6 (Homo sapiens) (UniProt Q9UBC0). In words: ATG_HNF6_CIS: Attagene CIS-FACTORIAL HepG2 Assay for human Hepatocyte Nuclear Factor 6 (HNF6) (AID 2282952). To be noted: HepG2 Attagene cis-factorial HNF6 reporter transcription; actives raise or lower the signal. In outline:
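HepG2 cells transiently transfected with cis-element-driven multiple reporter transcription units, dosed 24 h; reporter mRNA quantified by RT-PCR, FAM primer extension, HpaI digestion and capillary electrophoresis; bidirectional fit versus DMSO baseline.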

For assay [17], the target named is Heat shock factor protein 1 (Homo sapiens) (UniProt Q00613). In words: ATG_HSE_CIS: Attagene CIS-FACTORIAL HepG2 Assay for human Heat Shock Transcription Factor 1 (HSE) (AID 2282953). To be noted: HepG2 HSE cis-reporter, Attagene RNA transcription; actives raise or lower the signal. In outline:
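After a 24 h incubation with test chemical, transfected HepG2 cells were harvested for RNA; reporter transcripts were measured by RT-PCR and capillary electrophoresis. Values reflect gain or loss of signal relative to DMSO.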

The nature of assay [18]: ATG_MRE_CIS: Attagene CIS-FACTORIAL HepG2 Assay for human Metal Responsive Element (MRE) (AID 2282954). The note with it: HepG2 MRE cis-reporter transcription, Attagene multiplex; actives raise or lower the signal. Put shortly:
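Step one: transfect HepG2 with cis-regulated reporter units. Step two: dose 24 h. Step three: isolate RNA, RT-PCR, 6-FAM label, HpaI digest, capillary electrophoresis. Fit bidirectionally to DMSO.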

For assay [19], the target named is Hypoxia-inducible factor 1-alpha (Homo sapiens) (UniProt Q16665). In words: ATG_HIF1a_CIS: Attagene CIS-FACTORIAL HepG2 Assay for human Hypoxia Inducible Factor 1 (HIF1A) (AID 2282951). To be noted: HepG2 Attagene cis-factorial HIF1a reporter transcription; actives raise or lower the signal. In outline: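 After 24 h chemical exposure of reporter-transfected HepG2 cells, reporter cDNA was PCR-amplified, labelled by 6-FAM primer extension (2 min 95 C, 20 s 68 C, 10 min 72 C), HpaI-cut (2 h, 37 C) and analysed by CE.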
Sequence of Hypoxia-inducible factor 1-alpha (Homo sapiens) (Q16665 whole entry, looked up): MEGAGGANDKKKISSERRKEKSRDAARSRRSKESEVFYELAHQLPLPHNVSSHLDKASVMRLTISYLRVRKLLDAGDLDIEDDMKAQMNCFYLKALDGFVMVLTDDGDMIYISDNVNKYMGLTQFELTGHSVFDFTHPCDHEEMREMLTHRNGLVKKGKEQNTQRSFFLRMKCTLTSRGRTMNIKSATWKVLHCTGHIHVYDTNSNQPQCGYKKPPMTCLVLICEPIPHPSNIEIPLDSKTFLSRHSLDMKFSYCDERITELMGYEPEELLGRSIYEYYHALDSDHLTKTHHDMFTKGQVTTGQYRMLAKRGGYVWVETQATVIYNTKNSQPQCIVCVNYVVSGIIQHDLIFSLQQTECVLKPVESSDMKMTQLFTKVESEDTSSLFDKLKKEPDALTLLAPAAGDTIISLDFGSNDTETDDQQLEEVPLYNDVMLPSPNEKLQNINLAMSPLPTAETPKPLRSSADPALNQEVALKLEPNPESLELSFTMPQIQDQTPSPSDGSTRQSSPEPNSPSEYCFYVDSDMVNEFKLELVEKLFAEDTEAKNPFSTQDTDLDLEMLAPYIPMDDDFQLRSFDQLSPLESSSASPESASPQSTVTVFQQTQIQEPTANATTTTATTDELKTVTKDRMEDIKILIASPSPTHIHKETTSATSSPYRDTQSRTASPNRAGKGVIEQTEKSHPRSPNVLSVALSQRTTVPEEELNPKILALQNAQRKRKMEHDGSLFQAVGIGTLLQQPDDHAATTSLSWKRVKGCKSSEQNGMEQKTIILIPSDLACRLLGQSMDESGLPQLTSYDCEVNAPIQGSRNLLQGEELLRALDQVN

Sequence of Heat shock factor protein 1 (Homo sapiens) (Q00613 whole entry, looked up): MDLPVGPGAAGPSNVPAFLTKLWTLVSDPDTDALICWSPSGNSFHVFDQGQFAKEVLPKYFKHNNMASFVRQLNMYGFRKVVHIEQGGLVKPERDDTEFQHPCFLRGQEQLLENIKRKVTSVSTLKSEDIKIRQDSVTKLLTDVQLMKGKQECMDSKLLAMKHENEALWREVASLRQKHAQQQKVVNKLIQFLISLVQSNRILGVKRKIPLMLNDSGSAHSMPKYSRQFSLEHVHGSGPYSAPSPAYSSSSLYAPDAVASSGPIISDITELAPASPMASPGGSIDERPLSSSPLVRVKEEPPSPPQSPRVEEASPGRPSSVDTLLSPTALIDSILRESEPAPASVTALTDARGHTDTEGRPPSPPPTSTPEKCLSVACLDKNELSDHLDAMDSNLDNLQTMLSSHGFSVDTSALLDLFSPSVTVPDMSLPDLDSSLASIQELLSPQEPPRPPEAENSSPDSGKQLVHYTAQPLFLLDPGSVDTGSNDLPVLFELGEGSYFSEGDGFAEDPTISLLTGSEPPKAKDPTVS
Sequence of Hepatocyte nuclear factor 3-beta (Homo sapiens) (Q9Y261 whole entry, looked up): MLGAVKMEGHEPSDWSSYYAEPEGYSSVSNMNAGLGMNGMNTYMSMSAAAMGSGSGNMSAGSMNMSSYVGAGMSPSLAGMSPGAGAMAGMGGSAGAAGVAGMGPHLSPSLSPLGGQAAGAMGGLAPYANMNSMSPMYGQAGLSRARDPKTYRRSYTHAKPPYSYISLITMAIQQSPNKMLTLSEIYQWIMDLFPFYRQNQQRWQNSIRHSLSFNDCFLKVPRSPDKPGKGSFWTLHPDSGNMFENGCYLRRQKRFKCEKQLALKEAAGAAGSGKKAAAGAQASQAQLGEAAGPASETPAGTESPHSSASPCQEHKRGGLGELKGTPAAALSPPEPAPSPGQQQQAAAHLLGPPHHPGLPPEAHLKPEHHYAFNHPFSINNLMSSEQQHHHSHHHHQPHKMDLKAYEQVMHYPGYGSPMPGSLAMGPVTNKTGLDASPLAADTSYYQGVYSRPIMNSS
Sequence of Hepatocyte nuclear factor 6 (Homo sapiens) (Q9UBC0 whole entry, looked up): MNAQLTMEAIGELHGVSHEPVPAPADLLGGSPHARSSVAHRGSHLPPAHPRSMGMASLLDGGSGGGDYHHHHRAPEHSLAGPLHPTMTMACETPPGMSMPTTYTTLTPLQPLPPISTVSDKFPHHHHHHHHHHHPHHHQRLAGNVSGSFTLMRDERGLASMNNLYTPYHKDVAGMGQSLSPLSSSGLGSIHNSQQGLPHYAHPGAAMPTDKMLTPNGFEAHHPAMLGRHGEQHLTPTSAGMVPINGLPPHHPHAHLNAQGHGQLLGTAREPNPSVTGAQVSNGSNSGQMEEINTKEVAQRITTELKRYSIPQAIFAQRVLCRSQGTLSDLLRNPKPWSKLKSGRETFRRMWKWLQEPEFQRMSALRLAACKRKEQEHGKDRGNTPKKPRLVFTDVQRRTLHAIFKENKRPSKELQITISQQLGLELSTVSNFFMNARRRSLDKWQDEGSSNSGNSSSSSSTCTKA

As for `Cc1ccc2c(c1)CCCN2`, the compound was called inactive in assay [1], in assay [2], in assay [3], in assay [4], in assay [5] and in assay [6]. Besides, the compound was called inactive in assay [7], in assay [8], in [9], in assay [10], in assay [11] and in assay [12]. Also, the compound was classed as inactive in [13], in assay [14], in assay [15], in assay [16], in assay [17] and in [18].

On to `CC(C)CC(=O)OCc1ccccc1`, for which the compound was called inactive in assay [1], in assay [2], in assay [3], in assay [4], in assay [5] and in [6]. For the same compound, the call in assay [7], in assay [8], in assay [9], in assay [10], in assay [11] and in assay [12] was inactive. In addition, the outcome in assay [13], in assay [14], in assay [15], in [16], in assay [17] and in assay [18] was inactive.

As to `CCCCC(CC)COC(=O)/C=C/c1ccc(OC)cc1` (stereo not drawn), the outcome in [1], in assay [2], in assay [3], in assay [4], in assay [5] and in assay [6] was inactive. For the same compound, the compound was classed as inactive in assay [7], in assay [8], in [9], in assay [10], in assay [11] and in assay [12]. Besides, the call in assay [13], in assay [14], in assay [15], in assay [19], in assay [16] and in [17] was inactive. Also, the compound was classed as inactive in [18].

For `O=C(O[C@@H]1Cc2c(O)cc(O)cc2O[C@@H]1c1cc(O)c(O)c(O)c1)c1cc(O)c(O)c(O)c1`, the call in assay [1], in assay [2], in assay [3], in assay [4], in assay [5] and in assay [6] was inactive. Moreover, the call in [7], in [8], in assay [9], in assay [10], in assay [11] and in assay [12] was inactive. In addition, the compound was called inactive in assay [13], in assay [14], in assay [15], in [16] and in assay [18]. Further, the AC50 – broadly, the concentration at which the activity in the assay is half-maximal – in [19] is 26.8 µM (active).

With `Cc1cccc(C(C)(C)C)c1O`, the result in [1], in assay [2], in [3], in assay [4], in [5] and in [6] was inactive. Moreover, the compound was called inactive in assay [7], in assay [8], in assay [9], in assay [10], in assay [11] and in assay [12]. In addition, the compound was classed as inactive in assay [13], in assay [15], in [19], in assay [16], in assay [17] and in assay [18].

As to `O=C(OCCc1ccccc1)c1ccccc1`, the call in [1], in assay [2], in assay [3], in assay [4], in assay [5] and in [6] was inactive. The result in assay [7], in assay [8], in [9], in [10], in [11] and in assay [12] was inactive. Moreover, the compound was classed as inactive in [13], in assay [14], in assay [15], in assay [19], in assay [16] and in assay [17]. Also, the compound was classed as inactive in assay [18].

Turning to `O=C(Oc1ccccc1)c1ccccc1C(=O)Oc1ccccc1`, the call in assay [1], in assay [2], in [3], in [4], in [5] and in assay [6] was inactive. The outcome in [7], in assay [8], in [9], in assay [10], in assay [11] and in [12] was inactive. Further, the outcome in assay [13], in assay [14], in assay [15], in [16], in assay [17] and in assay [18] was inactive.
